Data as given in the supplement of paper PMC10849652.
About 7,900 targets were measured; listed, in parts, are those with a hit and a random draw of the rest. About 0.6% of all pairs of compound and target were hits. Values without a mark were called inactive.

Tests used:
Test in all cases: log2 fold change, soluble protein after heating vs DMSO (PISA); higher = thermal stabilisation; K562 cells, 10 uM, 30 min; active = over 0.2 and 3.5 SD of the protein, either way, in both replicates (recomputed)
[1] = compound: COC1=CC=C(C=C1)CN2C=CC3=C2C=C(C=C3)C(=O)NO
Procedure, shortened: (§1)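 K562 cells at 2×10^6 cells/mL were exposed to 10 μM compound for 30 min, then aliquots were heated for 3 min across 48°C-58°C, pooled, and extracted in PBS containing 0.5% NP-40 at 4°C. The supernatant after 21,000xg for 90 min was taken as soluble protein and measured by TMTpro 16plex LC-MS/MS with channel sums equalised. Thermal stability is reported relative to control samples, with values from duplicates. Fold changes are given on a log2 scale.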

[2] = compound: CON(C)C(=O)N1N=C(c2cc(F)ccc2F)S[C@@]1(CCCN)c1ccccc1 [filanesib]
Procedure, shortened: as §1

[3] = compound: CO[C@H]1C[C@@H]2CC[C@@H](C)[C@@](O)(O2)C(=O)C(=O)N2CCCC[C@H]2C(=O)O[C@H]([C@H](C)C[C@@H]2CC[C@H](n3cnnn3)[C@H](OC)C2)CC(=O)[C@H](C)/C=C(\C)[C@@H](O)[C@@H](OC)C(=O)[C@H](C)C[C@H](C)/C=C/C=C/C=C/1C [zotarolimus]
Procedure, shortened: as §1

[4] = compound: COc1cc(C(=O)O)ccc1NC(=O)[C@@H]1N[C@@H](CC(C)(C)C)[C@](C#N)(c2ccc(Cl)cc2F)[C@H]1c1cccc(Cl)c1F [idasanutlin]
Procedure, shortened: as §1

[5] = compound: COc1cc(Nc2ncc3c(n2)-c2ccc(Cl)cc2C(c2c(F)cccc2OC)=NC3)ccc1C(=O)O [alisertib]
Procedure, shortened: as §1

[6] = compound: COc1cc2nc(-c3cc(F)ccc3O)nc(N[C@@H]3CNC[C@H]3C(C)(C)O)c2cc1OC
Procedure, shortened: as §1

[7] = compound: COc1cc2ncnc(Nc3ccc(F)c(Cl)c3)c2cc1OCCCN1CCOCC1 [gefitinib]
Procedure, shortened: as §1

[8] = compound: COc1cccc2cc(-c3nc([C@H]4CC[C@H](C(=O)O)CC4)n4ncnc(N)c34)[nH]c12
Procedure, shortened: as §1

[9] = compound: CS(=O)(=O)CCNCc1ccc(-c2ccc3ncnc(Nc4ccc(OCc5cccc(F)c5)c(Cl)c4)c3c2)o1 [lapatinib]
Procedure, shortened: as §1

[10] = compound: CS(=O)(=O)N1CCN(Cc2cc3nc(-c4cccc5[nH]ncc45)nc(N4CCOCC4)c3s2)CC1 [pictilisib]
Procedure, shortened: as §1

UniProt P42575, sequence (P42575 whole entry, looked up): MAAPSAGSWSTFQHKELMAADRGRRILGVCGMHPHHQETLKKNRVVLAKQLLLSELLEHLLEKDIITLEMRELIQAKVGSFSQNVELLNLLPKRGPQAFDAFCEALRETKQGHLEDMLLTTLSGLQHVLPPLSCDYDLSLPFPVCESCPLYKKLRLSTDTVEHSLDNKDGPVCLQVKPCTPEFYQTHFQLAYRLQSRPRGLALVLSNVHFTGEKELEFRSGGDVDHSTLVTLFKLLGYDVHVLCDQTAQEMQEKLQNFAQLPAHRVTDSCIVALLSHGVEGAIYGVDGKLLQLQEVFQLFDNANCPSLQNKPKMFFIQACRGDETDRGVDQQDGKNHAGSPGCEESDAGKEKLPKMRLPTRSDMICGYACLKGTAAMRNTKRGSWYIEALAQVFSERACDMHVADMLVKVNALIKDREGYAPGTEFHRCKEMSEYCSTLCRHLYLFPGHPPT
UniProt Q99439, sequence (Q99439 whole entry, looked up): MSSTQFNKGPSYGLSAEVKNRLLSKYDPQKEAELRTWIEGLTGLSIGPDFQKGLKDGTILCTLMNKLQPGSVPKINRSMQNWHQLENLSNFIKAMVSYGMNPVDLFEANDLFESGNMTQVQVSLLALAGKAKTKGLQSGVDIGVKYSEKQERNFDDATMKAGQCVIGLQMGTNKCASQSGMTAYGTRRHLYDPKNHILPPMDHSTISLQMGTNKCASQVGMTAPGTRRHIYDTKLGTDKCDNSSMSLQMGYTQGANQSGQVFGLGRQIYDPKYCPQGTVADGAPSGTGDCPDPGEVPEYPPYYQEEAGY
UniProt P33240, sequence (P33240 whole entry, looked up): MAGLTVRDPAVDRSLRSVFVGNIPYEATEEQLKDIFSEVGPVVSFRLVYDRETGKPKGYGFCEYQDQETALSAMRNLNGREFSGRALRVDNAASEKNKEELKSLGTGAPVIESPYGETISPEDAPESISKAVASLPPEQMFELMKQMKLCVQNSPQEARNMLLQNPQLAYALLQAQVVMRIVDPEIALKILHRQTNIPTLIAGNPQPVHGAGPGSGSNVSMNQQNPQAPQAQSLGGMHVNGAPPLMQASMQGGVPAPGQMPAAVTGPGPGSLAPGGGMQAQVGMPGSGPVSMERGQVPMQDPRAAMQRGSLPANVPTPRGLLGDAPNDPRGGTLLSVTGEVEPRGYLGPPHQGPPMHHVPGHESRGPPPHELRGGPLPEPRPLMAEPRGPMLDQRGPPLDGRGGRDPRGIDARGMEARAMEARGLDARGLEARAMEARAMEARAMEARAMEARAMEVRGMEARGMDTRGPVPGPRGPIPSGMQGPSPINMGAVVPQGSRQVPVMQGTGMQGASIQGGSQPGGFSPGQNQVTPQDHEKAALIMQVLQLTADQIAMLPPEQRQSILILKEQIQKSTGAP
UniProt Q10570, sequence (Q10570 whole entry, looked up): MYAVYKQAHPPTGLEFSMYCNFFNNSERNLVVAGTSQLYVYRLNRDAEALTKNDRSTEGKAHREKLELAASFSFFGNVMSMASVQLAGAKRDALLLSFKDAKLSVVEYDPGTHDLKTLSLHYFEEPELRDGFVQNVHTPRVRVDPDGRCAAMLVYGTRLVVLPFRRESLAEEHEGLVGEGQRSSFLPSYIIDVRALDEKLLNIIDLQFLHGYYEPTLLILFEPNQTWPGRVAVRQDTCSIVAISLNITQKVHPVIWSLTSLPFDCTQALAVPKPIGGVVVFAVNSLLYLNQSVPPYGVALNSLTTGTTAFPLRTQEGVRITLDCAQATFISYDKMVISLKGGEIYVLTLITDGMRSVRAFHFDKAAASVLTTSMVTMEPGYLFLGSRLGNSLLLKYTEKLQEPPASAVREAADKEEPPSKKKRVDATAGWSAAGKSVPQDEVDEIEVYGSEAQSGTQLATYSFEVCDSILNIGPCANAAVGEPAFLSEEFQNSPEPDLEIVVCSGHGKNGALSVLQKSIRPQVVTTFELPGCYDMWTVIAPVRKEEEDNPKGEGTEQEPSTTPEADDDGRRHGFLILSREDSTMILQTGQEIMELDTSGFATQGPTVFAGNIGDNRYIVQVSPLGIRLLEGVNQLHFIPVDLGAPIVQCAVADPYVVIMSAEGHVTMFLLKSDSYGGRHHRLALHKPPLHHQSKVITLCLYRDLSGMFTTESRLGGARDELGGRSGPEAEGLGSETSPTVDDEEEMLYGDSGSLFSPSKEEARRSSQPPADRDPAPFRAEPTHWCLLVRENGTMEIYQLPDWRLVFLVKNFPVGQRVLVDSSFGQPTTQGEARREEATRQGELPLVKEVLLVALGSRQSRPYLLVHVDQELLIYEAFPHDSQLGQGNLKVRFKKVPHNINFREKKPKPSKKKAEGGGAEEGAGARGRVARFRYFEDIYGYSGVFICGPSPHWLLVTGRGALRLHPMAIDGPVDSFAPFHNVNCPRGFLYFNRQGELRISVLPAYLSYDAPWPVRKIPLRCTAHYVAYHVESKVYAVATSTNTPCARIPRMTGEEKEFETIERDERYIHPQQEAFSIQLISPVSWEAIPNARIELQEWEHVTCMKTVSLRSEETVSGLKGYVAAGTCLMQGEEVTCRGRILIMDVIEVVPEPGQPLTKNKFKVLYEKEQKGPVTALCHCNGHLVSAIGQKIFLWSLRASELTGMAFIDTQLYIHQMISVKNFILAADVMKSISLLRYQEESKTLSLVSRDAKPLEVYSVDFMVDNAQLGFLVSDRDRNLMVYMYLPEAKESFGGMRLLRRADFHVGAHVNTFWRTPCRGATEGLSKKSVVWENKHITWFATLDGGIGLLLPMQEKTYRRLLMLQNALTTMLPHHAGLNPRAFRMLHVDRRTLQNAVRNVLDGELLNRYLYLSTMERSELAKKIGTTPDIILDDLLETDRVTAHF
UniProt P35790, sequence (P35790 whole entry, looked up): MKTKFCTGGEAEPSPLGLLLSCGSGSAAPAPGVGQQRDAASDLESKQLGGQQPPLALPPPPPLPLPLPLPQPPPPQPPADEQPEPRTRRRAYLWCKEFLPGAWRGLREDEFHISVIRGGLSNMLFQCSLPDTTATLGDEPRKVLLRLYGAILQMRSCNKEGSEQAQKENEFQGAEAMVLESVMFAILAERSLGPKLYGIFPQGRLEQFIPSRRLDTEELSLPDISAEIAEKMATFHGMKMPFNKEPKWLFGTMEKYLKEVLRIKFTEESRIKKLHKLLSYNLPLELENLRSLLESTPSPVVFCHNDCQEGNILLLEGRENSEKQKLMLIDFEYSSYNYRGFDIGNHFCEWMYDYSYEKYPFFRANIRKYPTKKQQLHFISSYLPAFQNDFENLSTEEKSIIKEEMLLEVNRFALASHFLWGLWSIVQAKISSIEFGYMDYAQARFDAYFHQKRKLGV
UniProt P16152, sequence (P16152 whole entry, looked up): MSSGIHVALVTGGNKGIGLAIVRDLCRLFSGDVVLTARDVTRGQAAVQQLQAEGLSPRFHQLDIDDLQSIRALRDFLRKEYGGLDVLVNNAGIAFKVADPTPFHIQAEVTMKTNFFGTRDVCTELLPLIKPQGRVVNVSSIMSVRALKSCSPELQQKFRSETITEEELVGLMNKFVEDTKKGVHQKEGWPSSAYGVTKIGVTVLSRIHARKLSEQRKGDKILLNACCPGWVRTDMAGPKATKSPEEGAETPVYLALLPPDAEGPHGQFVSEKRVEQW
UniProt Q9Y3X0, sequence (Q9Y3X0 whole entry, looked up): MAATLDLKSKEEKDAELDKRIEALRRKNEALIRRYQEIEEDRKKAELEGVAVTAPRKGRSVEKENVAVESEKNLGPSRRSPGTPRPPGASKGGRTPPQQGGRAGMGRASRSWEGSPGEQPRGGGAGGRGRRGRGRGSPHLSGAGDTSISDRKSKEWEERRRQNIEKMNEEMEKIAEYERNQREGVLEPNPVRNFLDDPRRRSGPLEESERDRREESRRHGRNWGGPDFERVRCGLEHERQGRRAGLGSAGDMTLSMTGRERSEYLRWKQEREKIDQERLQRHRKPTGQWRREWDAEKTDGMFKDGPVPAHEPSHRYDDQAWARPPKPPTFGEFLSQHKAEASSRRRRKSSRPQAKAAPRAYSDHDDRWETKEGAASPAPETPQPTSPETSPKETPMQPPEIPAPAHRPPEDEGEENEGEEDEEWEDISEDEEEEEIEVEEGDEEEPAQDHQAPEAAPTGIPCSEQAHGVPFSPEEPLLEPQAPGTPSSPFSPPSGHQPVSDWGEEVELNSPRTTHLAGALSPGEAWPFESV
UniProt Q9Y646, sequence (Q9Y646 whole entry, looked up): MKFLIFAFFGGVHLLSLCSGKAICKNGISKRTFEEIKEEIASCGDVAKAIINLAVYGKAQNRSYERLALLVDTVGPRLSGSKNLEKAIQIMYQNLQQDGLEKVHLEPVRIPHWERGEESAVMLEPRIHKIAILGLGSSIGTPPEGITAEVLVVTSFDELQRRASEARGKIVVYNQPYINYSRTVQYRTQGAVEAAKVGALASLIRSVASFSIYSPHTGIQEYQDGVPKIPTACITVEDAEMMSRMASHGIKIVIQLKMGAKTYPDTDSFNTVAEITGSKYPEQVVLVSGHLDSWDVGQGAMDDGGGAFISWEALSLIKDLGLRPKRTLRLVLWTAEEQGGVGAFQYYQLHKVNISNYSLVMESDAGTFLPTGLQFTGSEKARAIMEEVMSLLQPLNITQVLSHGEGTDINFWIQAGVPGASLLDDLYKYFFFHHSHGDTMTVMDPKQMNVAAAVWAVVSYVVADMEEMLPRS
UniProt P86791, sequence (P86791 whole entry, looked up): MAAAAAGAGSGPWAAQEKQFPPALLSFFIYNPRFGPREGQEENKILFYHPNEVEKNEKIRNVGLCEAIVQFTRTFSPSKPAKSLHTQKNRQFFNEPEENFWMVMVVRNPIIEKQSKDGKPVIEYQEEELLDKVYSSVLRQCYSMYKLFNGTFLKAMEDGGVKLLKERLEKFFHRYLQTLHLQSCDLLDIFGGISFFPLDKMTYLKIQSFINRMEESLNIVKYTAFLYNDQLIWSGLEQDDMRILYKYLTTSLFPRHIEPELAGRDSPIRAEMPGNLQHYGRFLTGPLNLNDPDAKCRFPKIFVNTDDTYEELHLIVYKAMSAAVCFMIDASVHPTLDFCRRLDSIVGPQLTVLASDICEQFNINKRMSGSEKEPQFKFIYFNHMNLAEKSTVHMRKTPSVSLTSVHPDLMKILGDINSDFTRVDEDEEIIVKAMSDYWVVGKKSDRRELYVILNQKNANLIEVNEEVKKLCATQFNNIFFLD

Target	log2 fold change [1]	log2 fold change [2]	log2 fold change [3]	log2 fold change [4]	log2 fold change [5]	log2 fold change [6]	log2 fold change [7]	log2 fold change [8]	log2 fold change [9]	log2 fold change [10]
CDC42SE1 (UniProt Q9NRR8)	-0.011	-0.049	0	-0.093	0.003	0.036	-0.025	-0.168	-0.088	
C22orf39 (UniProt Q6P5X5)	0.02	-0.043	-0.014	0.119	-0.025	-0.344	0.058	-0.006	0.077	
CDC25B isoform 4 (UniProt P30305)	-0.038	0.005	-0.056	0.052	-0.018	0.026	-0.013	0.068	-0.012	0.03
CDK13 (UniProt Q14004)	-0.323	0.169	0.029	0.215	-0.141	-0.197	0.001	0.037	0.054	-0.048
CD55 isoform 7 (UniProt P08174)	-0.115	0.086	0.001	0.038	-0.144	0.012	0.104	-0.136	0.031	0.005
CAD (UniProt P27708)	0.019	-0.054	-0.014	-0.03	-0.058	-0.011	-0.044	0.047	-0.031	-0.04
CBS (UniProt P35520)	-0.225 (active)	-0.05	0.044	0.014	-0.073	0.024	0.007	0.011	-0.026	0.043
COMMD2 (UniProt Q86X83)	-0.039	0.058	0.124	-0.058	-0.126	0.076	0.018	0.001	0.02	0.007
CCZ1 (UniProt P86791)	0.052	-0.062	0.044	-0.015	-0.072	-0.036	0.013	0.018	-0.005	-0.047
CD53 (UniProt P19397)	-0.1	0.025	-0.022	0.084	-0.04	0.154	0.053	0.102	-0.208	0.276
CCNK isoform 4 (UniProt O75909)	-0.067	0.177	0.163	0.061	-0.013	-0.021	-0.014	0.024	0.066	-0.033
CDAN1 (UniProt Q8IWY9)	-0.032	-0.017	0.008	-0.088	-0.041	-0.044	-0.034	0.185	0.005	0.011
CDC37L1 (UniProt Q7L3B6)	-0.027	0.047	-0.057	-0.031	-0.009	-0.106	0.029	-0.037	0.034	-0.051
CD63 (UniProt P08962)	-0.053	-0.336 (active)	-0.01	-0.051	-0.069	-0.031	-0.076	0.096	-0.002	0.032
CPQ (UniProt Q9Y646)	-0.014	-0.05	-0.058	-0.093	-0.054	0.01	0.038	0.047	-0.014	0.027
COPS3 (UniProt Q9UNS2)	0.12	-0.035	-0.004	-0.09	-0.012	0.008	-0.031	0.052	-0.015	-0.063
CHD3 isoform 3 (UniProt Q12873)	-0.137	0.082	0.174	0.097	-0.001	-0.207	0	-0.051	-0.016	-0.024
CSTF2 (UniProt P33240)	-0.052	0.005	-0.009	0.013	-0.016	-0.005	-0.07	0.023	0.021	0.069
COX6B1 (UniProt P14854)	-0.08	0.003	0.012	0	0.007	0.045	0.036	0.019	-0.026	0.002
CCNB1 (UniProt P14635)	-0.006	-0.035	-0.009	0.003	-0.061	0.015	-0.009	0.017	-0.044	0.002
CETN3 (UniProt O15182)	-0.211	-0.026	0.041	0.068	-0.058	0.161	-0.001	0.072	-0.175	0.061
CASP2 (UniProt P42575)	0.122	-0.02	0.047	-0.067	-0.019	-0.245	-0.082	0.072	-0.323 (active)	0.069
COQ9 (UniProt O75208)	0.02	-0.113	-0.017	0.166	-0.038	-0.013	0.025	0.045	0.043	-0.041
CCDC9 (UniProt Q9Y3X0)	0.057	0.021	-0.11	0.018	-0.035	0.02	-0.078	-0.021	0.003	-0.015
CBR1 (UniProt P16152)	0	-0.024	0.071	-0.074	-0.036	0.001	-0.004	0.028	0.037	-0.035
CNN2 (UniProt Q99439)	-0.008	-0.058	-0.002	-0.029	-0.007	0.021	0.012	-0.065	-0.041	-0.054
CDK5RAP1 (UniProt Q96SZ6)	-0.395 (active)	-0.049	0.066	-0.076	-0.057	0.131	-0.074	0.055	-0.034	0.075
CHKA (UniProt P35790)	-0.021	0.02	-0.148	-0.009	-0.032	0.065	-0.016	0.004	-0.013	0.041
CPSF1 (UniProt Q10570)	-0.042	0.164	0.095	0.053	-0.08	0.02	-0.079	0.01	0.029	-0.058
CPD (UniProt O75976)	0.022	0.082	-0.045	-0.005	-0.038	0.046	0.007	0.015	-0.01	0.034
